Here are results for 40 compounds from PubChem BioAssay (EPA / NIEHS).

Activity calls are given as the source filed them. Rule for the calls: active = hit-call score of the fitted dose curve at least 0.9, where 1 is the maximum; inactive = score below 0.9.

A short description of one experiment: ATG_ISRE_CIS: Attagene CIS-FACTORIAL HepG2 Assay for human Interferon Regulatory Factor 1 (IRF1) binding to an Interferon-Stimulated Response Element (ISRE) (AID 2282948). To be noted: HepG2 ISRE cis-reporter (Attagene), mRNA transcription readout; actives raise or lower the signal. Summed up: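 Transiently transfected HepG2 cells carrying cis-element reporter units, dosed 24 hours. Reporter mRNA quantified by RT-PCR, fluorescent primer extension, HpaI digestion and capillary electrophoresis. Bidirectional fitting relative to DMSO.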
Take `[Cl][Nd]([Cl])[Cl]`: the compound was called inactive.

As for `CC/C=C\C/C=C\C/C=C\CCCCCCCC(=O)O`, the AC50 was 69 µM (active). Consider `CCOC(=O)CC`, for which the compound was classed as inactive. Regarding `Nc1ccc(-c2ccc(F)cc2)cc1`, the outcome was inactive. Still for that read-out and setting: next, `CC(=O)Oc1ccc(C(C)=O)cc1`: “inactive”; `C=C(C)C(=O)OCC(C)C`: “inactive”; `O=C(Nc1ccccc1)c1ccccc1O`: “inactive”. Take `CC(C)c1ccc(C#N)cc1`: the compound was classed as inactive. The same measure, in the same setting: for `CCCCCCCCCCC=CC#N` the value was “inactive”. On the same count and under the same terms, for `O=C1OC(=O)c2cc(Oc3ccc4c(c3)C(=O)OC4=O)ccc21` the value was “inactive”; for `COc1cc(C)ccc1C(C)C`, “inactive”; for `Cc1cccc(N)n1`, “inactive”.

`O=S(=O)(O)CC(O)CCl` (stereo not drawn): the compound was called inactive.

For `COc1ccc([C@@H]2CC(=O)c3c(O)cc(O[C@@H]4O[C@H](CO[C@@H]5O[C@@H](C)[C@H](O)[C@@H](O)[C@H]5O)[C@@H](O)[C@H](O)[C@H]4O)cc3O2)cc1OC`, the compound was called inactive. Consider `c1cc(N(CC2CO2)CC2CO2)ccc1OCC1CO1` (stereo not drawn), for which the AC50 was 74.4 µM (active). Consider `CCCCC(CC)CCC(CC(C)C)OS(=O)(=O)O` (stereo not drawn), for which the compound was classed as inactive. In the case of `[Cl][Bi]([Cl])([c]1ccccc1)([c]1ccccc1)[c]1ccccc1`, the AC50 is 2.74 µM (active). On to `O=C(O)C(c1ccc(Cl)cc1)c1ccc(Cl)cc1`, for which the result was inactive. On to `CC1=Nc2ccc3ccccc3c2C1(C)C`, for which the compound was classed as inactive.

Regarding `O=c1c2ccccc2nnn1CCl`, the call was inactive.

Regarding `CN(C)c1ccc(N=Nc2ccccc2C(=O)O)cc1`, the AC50 is 58.1 µM (active). Turning to `S=C(NC1CCCCC1)NC1CCCCC1`, the compound was classed as inactive. Still for that read-out and setting: for `COc1cc(NC(=O)CC(C)=O)c(OC)cc1Cl` the value was “inactive”.

With `O=C(/C=C/C=C/c1ccc2c(c1)OCO2)N1CCCCC1`, the AC50 is 89.5 µM (active).

As to `CC(C)COC(=O)C=Cc1ccccc1`, the result was inactive.

As to `CCN(CCO)c1cccc(C)c1`, the call was inactive.

On to `C=C[Si](OC(C)=O)(OC(C)=O)OC(C)=O`, for which the compound was called inactive. The same measure, in the same setting: next, `CCCC(=O)OCc1ccccc1`: “inactive”. The same measure, in the same setting: for `O=C(Cl)c1cc(C(=O)Cl)cc(C(=O)Cl)c1` the value was “inactive”. On the same count and under the same terms, next, `CC(=O)OCC(C)OC(C)=O` (stereo not drawn): “inactive”; `Nc1cccc(C(F)(F)F)c1`: “inactive”. With `Cc1cc(=O)n(-c2ccccc2)n1C`, the outcome was inactive. On the same count and under the same terms, for `Cc1ccc(N/N=c2\c(=O)cc/c(=N/Nc3ccc(S(=O)(=O)O)cc3)c2=O)c(C)c1` the value was “inactive”.

Turning to `CCC(Cc1ccccc1)(C(=O)c1ccc(N2CCOCC2)cc1)N(C)C` (stereo not drawn), the AC50 is 27.2 µM (active). Turning to `CC(C)CC(O)Cc1ccccc1` (stereo not drawn), the result was inactive. Regarding `C=C(C)C(=O)OCCOc1ccccc1`, the outcome was inactive. Same read-out and setting: next, `CCCOCCOCCOCCO`: “inactive”. The same measure, in the same setting: for `C=CCCCCCCCCC(=O)OCCCC` the value was “inactive”.

A short description of a further experiment: ATG_M_32_CIS: Attagene CIS-FACTORIAL HepG2 Assay for M32 Transcription Factor (Internal Marker) (AID 2282949).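 Note: background control marker of the multiplexed CIS panel rather than a real target.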 To be noted: HepG2 Attagene cis-factorial M32 reporter, mRNA; actives raise or lower the signal. The method in brief:
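Fluorescent capillary electrophoresis peaks of HpaI-digested, FAM-labelled RT-PCR reporter products give the signal. Source: transiently transfected human liver HepG2 cells, 24 h after chemical dosing; bidirectional fitting against DMSO.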
As for `[Cl][Nd]([Cl])[Cl]`, the compound was classed as inactive. For `CC/C=C\C/C=C\C/C=C\CCCCCCCC(=O)O`, the result was inactive. Same read-out and setting: for `CCOC(=O)CC` the value was “inactive”. On to `Nc1ccc(-c2ccc(F)cc2)cc1`, for which the call was inactive. `CC(=O)Oc1ccc(C(C)=O)cc1`: the outcome was inactive. Still for that read-out and setting: next, `C=C(C)C(=O)OCC(C)C`: “inactive”. Same read-out and setting: next, `O=C(Nc1ccccc1)c1ccccc1O`: “inactive”; `CC(C)c1ccc(C#N)cc1`: “inactive”; `CCCCCCCCCCC=CC#N`: “inactive”. The same measure, in the same setting: next, `O=C1OC(=O)c2cc(Oc3ccc4c(c3)C(=O)OC4=O)ccc21`: “inactive”; `COc1cc(C)ccc1C(C)C`: “inactive”; `Cc1cccc(N)n1`: “inactive”.

Consider `O=S(=O)(O)CC(O)CCl` (stereo not drawn), for which the result was inactive. With `COc1ccc([C@@H]2CC(=O)c3c(O)cc(O[C@@H]4O[C@H](CO[C@@H]5O[C@@H](C)[C@H](O)[C@@H](O)[C@H]5O)[C@@H](O)[C@H](O)[C@H]4O)cc3O2)cc1OC`, the result was inactive. Consider `c1cc(N(CC2CO2)CC2CO2)ccc1OCC1CO1` (stereo not drawn), for which the call was inactive.

With `CCCCC(CC)CCC(CC(C)C)OS(=O)(=O)O` (stereo not drawn), the compound was classed as inactive. For the compound `[Cl][Bi]([Cl])([c]1ccccc1)([c]1ccccc1)[c]1ccccc1`, the result was inactive. Still for that read-out and setting: for `O=C(O)C(c1ccc(Cl)cc1)c1ccc(Cl)cc1` the value was “inactive”; for `CC1=Nc2ccc3ccccc3c2C1(C)C`, “inactive”. On to `O=c1c2ccccc2nnn1CCl`, for which the result was inactive.

As for `CN(C)c1ccc(N=Nc2ccccc2C(=O)O)cc1`, the compound was called inactive. Still for that read-out and setting: next, `S=C(NC1CCCCC1)NC1CCCCC1`: “inactive”; `COc1cc(NC(=O)CC(C)=O)c(OC)cc1Cl`: “inactive”. Still for that read-out and setting: for `O=C(/C=C/C=C/c1ccc2c(c1)OCO2)N1CCCCC1` the value was “inactive”; for `CC(C)COC(=O)C=Cc1ccccc1`, “inactive”. As to `CCN(CCO)c1cccc(C)c1`, the outcome was inactive. As for `C=C[Si](OC(C)=O)(OC(C)=O)OC(C)=O`, the compound was called inactive.

Regarding `CCCC(=O)OCc1ccccc1`, the compound was called inactive. The same measure, in the same setting: for `O=C(Cl)c1cc(C(=O)Cl)cc(C(=O)Cl)c1` the value was “inactive”; for `CC(=O)OCC(C)OC(C)=O` (stereo not drawn), “inactive”; for `Nc1cccc(C(F)(F)F)c1`, “inactive”. On the same count and under the same terms, next, `Cc1cc(=O)n(-c2ccccc2)n1C`: “inactive”; `Cc1ccc(N/N=c2\c(=O)cc/c(=N/Nc3ccc(S(=O)(=O)O)cc3)c2=O)c(C)c1`: “inactive”. With `Cc1cc(C)c(C)cc1C`, the result was inactive. On to `CCC(Cc1ccccc1)(C(=O)c1ccc(N2CCOCC2)cc1)N(C)C` (stereo not drawn), for which the call was inactive. Regarding `Cc1cc(C)c(C)c(C)c1`, the outcome was inactive. The same measure, in the same setting: next, `CC(C)CC(O)Cc1ccccc1` (stereo not drawn): “inactive”; `C=C(C)C(=O)OCCOc1ccccc1`: “inactive”; `CCCOCCOCCOCCO`: “inactive”.

Consider `C=CCCCCCCCCC(=O)OCCCC`, for which the compound was classed as inactive.
